From PubChem BioAssay (EPA / NIEHS)
“And” between values parts separate entries of the source, which are not always exact repeats. Equal entries are not always repeated. The source made the active and inactive calls. Rule for the calls: active = hit-call score of the fitted dose curve at least 0.9, where 1 is the maximum; inactive = score below 0.9.

Each compound was assayed on Interferon-inducible T-cell alpha chemoattractant (ITAC), CXCL11 (gene 6373) (assay: BSK_hDFCGF_ITAC: BioMAP Diversity Plus: hDFCGF Assay for Interferon-inducible T-cell alpha chemoattractant (ITAC) Biomarker Activity (AID 2284251)). Conditions: primary human foreskin fibroblasts.
Method: BSK_hDFCGF is a cell-based, multiplexed-readout assay that uses foreskin fibroblast, a human skin primary cell, with measurements taken at 24 hours after chemical dosing in a 96-well plate.BSK_hDFCGF_ITAC is an assay component measured in the BSK_hDFCGF assay. It measures I-TAC antibody related to regulation of gene expression using ELISA technology.Data from the assay component BSK_hDFCGF_ITAC was analyzed at the endpoint, BSK_hDFCGF_ITAC, in the positive analysis fitting direction relative to DMSO as the negative control and baseline of activity. Using a type of binding reporter, gain or loss-of-signal activity can be used to understand protein changes. To generalize the intended target to other relatable targets, this assay endpoint is annotated to the 'cytokine' intended target family, where the subfamily is 'chemotactic factor'.
The levels of cell surface (or secreted, indicated by the prefix "s") biomarker endpoints were measured by ELISA. Overt cytotoxicity to cells in confluent adherent cultures (all systems other than the BT system) was assessed by measuring total protein levels using sulforhodamine B (SRB) staining in parallel cultures at the time of biomarker measurements, indicated as SRB endpoints. For proliferation assays for adherent cell types, individual cell types are cultured at sub-confluence and relative cell numbers quantified by SRB staining at time points optimized for each system (48 h: 3C and CASM3C systems; 72 h: BT and HDF3CGF systems; 96 h: SAg system). SRB was performed by staining cells with 0.1% SRB after fixation with 10% TCA and reading wells at 560 nm.Viability and proliferation of PBMC (T cells) was quantified by Alamar Blue reduction for the SAg and BT systems. For PBMC viability (referred to as PBMC Cytotoxicity within the assay endpoint names), cells were plated (75,000/well in a 96-well plate) and then chemical samples added for 1 h before addition of activators, SEB and TSST-1 (20 ng/mL final concentration each). Cells were incubated for 90 h. Then, Alamar Blue (20 uL/well) (Invitrogen, Cat DAL1100) was added for 6 h, and the plates were read with a fluorescence microplate reader at 546/580 nm (excitation/emission). For PBMC proliferation, cells were plated and activated as above but incubated for only 16 h prior to addition of Alamar Blue. Plates were read after 6 h.

Compound | outcome | AC50
OCC(F)(F)OC(F)(F)C(F)(F)OC(F)(F)C(F)(F)OC(F)(F)F | inactive | –
O=S(=O)(F)C(F)(F)C(F)(F)C(F)(F)C(F)(F)C(F)(F)C(F)(F)C(F)(F)C(F)(F)F | inactive | –
COP(=O)(CCC(=O)NCO)OC | inactive | –
O=C(O)C(F)(OC(F)(F)C(F)(F)C(F)(F)F)C(F)(F)F (stereo not given) | inactive | –
C=CC(=O)OCC(F)(F)C(F)F | – | 12.7 µM (active) and 18.4 µM (active)
OCC(F)(F)OC(F)(F)C(F)(F)OC(F)(F)CO | inactive | –
O=C(O)C(F)(F)OC(F)(F)C(F)(F)OC(F)(F)F | inactive | –
NC(=O)C(F)(F)C(F)(F)F | inactive | –
O=C(O)C=CC(F)(C(F)(F)F)C(F)(F)F | inactive | –
FC(F)(F)C(F)(C(F)(F)F)C(F)(F)C(F)(F)CC1CO1 (stereo not given) | inactive | –
OCC(F)(F)OC(F)(F)C(F)(F)OC(F)(F)C(F)(F)OC(F)(F)CO | – | 23 µM (active) and 22.1 µM (active)
O=C(O)C(F)(F)C(F)(F)C(=O)O | inactive | –
O=C(O)C(F)(F)OC(F)(F)C(F)(F)OC(F)(F)C(=O)O | inactive | –
CC(O)C(F)(F)C(F)(F)F (stereo not given) | inactive | –
COC(=O)C(F)(F)C(F)(F)OC(F)(C(F)(F)F)C(F)(F)OC(F)=C(F)F (stereo not given) | – | 4.67 µM (active) and 5.4 µM (active)
